HCMV inh = human cytomegalovirus inhibition. AID 1259415. 410,000 tested, 4.5% active. activity change, negative = inhibition, % at 57.5 µM. HFF cells, HCMV-luciferase reporter, 72 h; active compounds read low; in the data active means activity change below about -60%; inconclusive means no clear call, values can overlap the other calls; inactive means above about -39%
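Inhibition of viral replication was scored as loss of reporter luminescence in HFFs infected with HCMV-luciferase (MOI 1 PFU/cell) for 72 h; compounds tested at 2 doses, normalized to buffer and Salinomycin controls.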
Vaccinia Venus = inhibitors of vaccinia virus (Venus reporter); 330,000 tested, 0.46% active; Potency, µM (titrated, usually from 36.5 µM), most hits filed as inhibitors; Vaccinia virus Venus reporter expression, fluorescence; calls by dose curve; tested in A549 cells; further: nearly all actives have a fitted effect of over 30% in size
Tb PYK inh = T. brucei pyruvate kinase inhibition; AID 624173; Q57TT1; TbPYK enzyme, Kinase-Glo Plus ATP luminescence, 45 min; 410,000 tested, 0.12% active; Potency, µM (titrated, usually from 76.8 µM), actives largely listed as inhibitors; further: nearly all actives have a fitted effect of over 50% in size
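T. brucei PYK with substrate was exposed to pin-transferred compounds across a concentration series, then started with 130 uM ADP (final). After 45 min at room temperature, Kinase-Glo Plus luminescence was read, normalized and curve-fitted.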
LmPK inhibitor = LmPK (Leishmania mexicana) enzyme inhibition; 290,000 tested, 0.37% active; AID 1721; Potency, µM (top dose mostly 57.5 µM), hits mostly inhibitors; purified LmPK, Kinase-Glo ATP luminescence, 1 h
Target sequence (Q27686 whole entry, looked up): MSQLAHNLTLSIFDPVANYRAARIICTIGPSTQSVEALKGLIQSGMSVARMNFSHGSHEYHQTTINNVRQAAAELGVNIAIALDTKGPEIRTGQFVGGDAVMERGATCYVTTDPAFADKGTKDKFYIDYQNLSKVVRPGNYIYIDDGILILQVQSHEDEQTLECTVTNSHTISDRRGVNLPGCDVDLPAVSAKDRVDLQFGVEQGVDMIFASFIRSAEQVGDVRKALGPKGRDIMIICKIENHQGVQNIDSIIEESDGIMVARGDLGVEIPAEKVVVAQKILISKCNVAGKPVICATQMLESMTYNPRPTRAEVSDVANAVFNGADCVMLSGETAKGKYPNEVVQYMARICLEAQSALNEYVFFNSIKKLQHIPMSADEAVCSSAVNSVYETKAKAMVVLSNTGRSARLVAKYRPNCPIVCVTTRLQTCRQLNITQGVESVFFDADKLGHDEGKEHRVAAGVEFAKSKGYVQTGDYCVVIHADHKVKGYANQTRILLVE
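Screened at intermediate enzyme activity to detect both inhibitors and activators: LmPK at 0.1 nM, with a 0.5 nM enzyme column as activation reference. PEP 0.5 mM, ADP 0.1 mM; ATP detected by luminescence after 1 h.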
Vaccinia mCherry = vaccinia inhibition (mCherry reporter); Vaccinia virus mCherry reporter infection, fluorescence; Potency, µM (series often up to 36.5 µM), hits mostly inhibitors; 310,000 tested, 0.63% active; AID 720579; calls by dose curve; tested in A549 cells; further: nearly all actives have a fitted effect of over 35% in size
Numbers stand for hits. Shown are actives, neighbours in structure and some others; about 5% of the full set was active somewhere. Unless noted, the call rests on the fitted dose curve; in most records, active means well fitted curve in the direction sought with a large enough effect; inconclusive means small, poorly fitted or top-dose-only effect, or another doubt; inactive means no such curve, though single readings can be large; an effect the other way counts as inactive or inconclusive.

Results for O=C(Nc1ccc2nn(-c3ccccc3)nc2c1)c1ccc(-c2cccc(Cl)c2)o1 ?
HCMV inh: -75; Vaccinia Venus: inconclusive; Tb PYK inh: inactive; Vaccinia mCherry: inactive

What do the screens show for `CCCCC1(CCCC)C(=O)NC(=Nc2cccc(C)c2)NC1=O`?
HCMV inh: -61; Vaccinia Venus: 10µM; Tb PYK inh: inactive; LmPK inhibitor: inactive; Vaccinia mCherry: inconclusive

What do the screens show for `NC(N)=NCc1cccc(I)c1`?
HCMV inh: -66; Vaccinia Venus: inactive; Tb PYK inh: inactive; Vaccinia mCherry: inactive

What do the screens show for `C[C@H](c1ccccc1)N1C[C@@H](COCc2ccccc2)Oc2cc(N3CCC[C@@H]3CO)ccc2S1(=O)=O`?
HCMV inh: inactive; Vaccinia Venus: inactive; Tb PYK inh: inactive; Vaccinia mCherry: inactive

How did NC(=S)N/N=C/c1ccc(-c2ccc(Cl)c(Cl)c2)o1 do in these assays?
HCMV inh: inactive; Vaccinia Venus: inconclusive; Tb PYK inh: inactive; LmPK inhibitor: inactive

What do the screens show for `COc1ccc(CN2C(=O)C(C)Nc3ncnc(N4CCOCC4)c32)cc1` (stereo not given)?
HCMV inh: -65; Vaccinia Venus: inactive; Tb PYK inh: inactive; Vaccinia mCherry: inactive

How did Cc1cccc2cc(CN(Cc3ccco3)C(=O)c3ccco3)c(=O)[nH]c12 do in these assays?
HCMV inh: inactive; Vaccinia Venus: inactive; Tb PYK inh: inactive; LmPK inhibitor: inactive; Vaccinia mCherry: inactive

Results for Cn1cnc([N+](=O)[O-])c1Sc1nc(N)nc2c1ncn2C1OC(CO)C(O)C1O (stereo not given) ?
HCMV inh: -76.3; Vaccinia Venus: inconclusive; Tb PYK inh: inactive; Vaccinia mCherry: inconclusive

Results for COc1ccc(C(=O)NC(=S)NNC(=O)c2ccc3ccccc3n2)cc1 ?
HCMV inh: -97; Vaccinia Venus: inactive; Tb PYK inh: inactive; LmPK inhibitor: inactive; Vaccinia mCherry: inactive

What do the screens show for `COc1ccc(CCNC(=O)c2cccc(S(=O)(=O)N3CCCCC3)c2)cc1`?
HCMV inh: -66; Vaccinia Venus: inactive; Tb PYK inh: inactive; LmPK inhibitor: inactive; Vaccinia mCherry: inactive

How did COc1cccc(N2CC(O)=C(c3nc4ccccc4c(=O)[nH]3)C2=N)c1 do in these assays?
Vaccinia Venus: 2.8µM; Tb PYK inh: inactive; LmPK inhibitor: inactive; Vaccinia mCherry: inconclusive

Results for CCCCC(=O)N1CCN(c2nc3c(C)c(C)ccc3s2)CC1 ?
HCMV inh: inactive; Vaccinia Venus: inactive; Tb PYK inh: inactive; Vaccinia mCherry: inactive

Results for COc1ccc(CCC(=O)N2CCc3c([nH]c4ccccc34)C2c2ccc(F)cc2)cc1 (stereo not given) ?
HCMV inh: -80; Vaccinia Venus: inactive; Tb PYK inh: inactive; Vaccinia mCherry: inactive

How did O=C(CN1C(=O)C(c2ccc(F)cc2)=NC12CCCC2)Nc1ccc(F)cc1 do in these assays?
HCMV inh: -78; Vaccinia Venus: inactive; Tb PYK inh: inactive; LmPK inhibitor: inactive; Vaccinia mCherry: inconclusive

What do the screens show for `Cc1c(CCC(=O)NCCc2ccccc2)c(=O)oc2c(C)c(O)ccc12`?
HCMV inh: inactive; Vaccinia Venus: inactive; Tb PYK inh: inactive; Vaccinia mCherry: inactive

How did C=C1CC(C(=O)N/N=C/c2ccc(O)cc2)C1 do in these assays?
HCMV inh: inactive; Vaccinia Venus: inactive; Tb PYK inh: inactive; LmPK inhibitor: inactive; Vaccinia mCherry: inactive

What do the screens show for `COc1ccc(-n2nnc3c(=O)n(CC(=O)NCC4CCCO4)cnc32)cc1` (stereo not given)?
HCMV inh: -102; Tb PYK inh: inactive; LmPK inhibitor: inactive

How did COc1cc(/C=C/C(=O)O)ccc1O do in these assays?
Vaccinia Venus: inconclusive; Tb PYK inh: inactive; Vaccinia mCherry: inactive

What do the screens show for `O=C(N/N=C/c1ccc([N+](=O)[O-])o1)c1cc2ccccc2o1`?
HCMV inh: inconclusive; Tb PYK inh: inactive; LmPK inhibitor: inactive

Results for C=CC[C@H](CC(=O)N[C@H](CO)Cc1ccccc1)C(=O)N[C@@H](COC(=O)[C@@H](CC=C)CC(=O)OC(C)(C)C)Cc1c[nH]c2ccccc12 ?
HCMV inh: inactive; Vaccinia Venus: inconclusive; Tb PYK inh: inactive; Vaccinia mCherry: inconclusive

What do the screens show for `CCOc1ccccc1-c1nc(CN2CCCN(C(=O)c3ccco3)CC2)c(C)o1`?
HCMV inh: -101; Vaccinia Venus: inactive; Tb PYK inh: inactive; LmPK inhibitor: inactive; Vaccinia mCherry: inactive

How did CC(NC(=S)NC1CCCCC1)c1ccccc1 (stereo not given) do in these assays?
HCMV inh: inconclusive; Tb PYK inh: inactive; LmPK inhibitor: inactive

Results for COc1ccc(C(=O)COC(=O)c2cccnc2SC)cc1 ?
HCMV inh: inactive; Vaccinia Venus: inactive; Tb PYK inh: inactive; LmPK inhibitor: inactive; Vaccinia mCherry: inactive
